# About 1,600 (0.73%) of roughly 220,000 compounds were called active. Many of the other results were omitted from the sample, so actives are more common in it than they were. Unmarked numbers belong to inactive results.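 The calls were made as follows: active = inhibition above about 70% (limit read from the data); inactive = the rest.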
# Molecular target: 14-3-3 protein zeta/delta (Bos taurus) (UniProt P63103)
# Experiment: inhibitors of 14-3-3 zeta/Bad binding, primary screen, biochemical, TR-FRET, bovine 14-3-3 zeta (AID 781);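 also: 0% = full 14-3-3 plus peptide FRET controls and 100% = background without 14-3-3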
# Settings: TR-FRET 14-3-3zeta/Dy647-pBad peptide displacement, 1 h; at 21.7 µM; stronger effect = higher value
# Chain of 14-3-3 protein zeta/delta (Bos taurus) (P63103 whole entry, looked up): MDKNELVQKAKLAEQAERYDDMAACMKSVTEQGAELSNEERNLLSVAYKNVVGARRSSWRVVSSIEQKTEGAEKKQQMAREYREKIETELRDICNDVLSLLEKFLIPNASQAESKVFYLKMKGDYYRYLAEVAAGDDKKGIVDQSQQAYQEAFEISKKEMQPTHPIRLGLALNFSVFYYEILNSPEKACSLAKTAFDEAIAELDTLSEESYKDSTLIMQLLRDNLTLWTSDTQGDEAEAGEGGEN
row,Structure (SMILES),inhibition
1,CC1CCC2(CC1)NC(=O)N(CC(=O)c1cccn1C)C2=O (configuration not stated),73.9% (active)
2,Cc1ccc(N2C(=O)CC(N3CCSCC3)C2=O)c(C)c1 (configuration not stated),0.9%
3,CCOC(=O)N1CCN(CC(=O)c2c(C)[nH]c3ccccc23)CC1,-1.72%
4,Oc1ccc2ccccc2c1C=Nc1ccccc1,4.91%
5,Cc1ccc(S(=O)(=O)N(C)C)cc1NC(=O)c1n[nH]c(=O)c2ccccc12,1.22%
6,Cc1cc(NC(=O)OC(C)C)ccc1-c1ccc(NC(=O)OC(C)C)cc1C,12%
7,CCOC(=O)N1CCN(CC(=O)n2c(C)c(C)c3ccccc32)CC1,71.6% (active)
8,O=C(CN1CCCCC1)Nc1ccccc1Cl,-5.94%
9,Cc1cccc(NC(=S)NCCc2ccc(F)cc2)c1C,1.39%
10,CCc1cc2c(N3CCN(c4nnc(CC)s4)CC3)ncnc2s1,76.6% (active)
11,CCCN(CCC)S(=O)(=O)c1ccc(C(=O)N2CC3CCC(CC3)C2)cc1,-3.48%
12,Cn1c(-c2ccco2)nc2cc3ccccc3cc21,75.6% (active)
13,Cc1csc(NC(=O)C2CCCN2C(=O)OCC(C)C)n1 (configuration not stated),-4.68%
14,Fc1ccccc1COc1ccccc1CNCc1ccncc1,75.9% (active)
15,O=C(N/N=C/c1ccc(OCc2ccccc2)cc1)c1ccc(O)cc1,-9.63%
16,NC(N)=N/N=C/c1ccc(Cl)c([N+](=O)[O-])c1,22.1%
17,Oc1ccccc1N1CCN(c2ncnc3sc(-c4ccccc4)cc23)CC1,-3.44%
18,Cn1c(COc2ccc(Cl)cc2)nc2ccccc2c1=O,89.6% (active)
19,O=C(N/N=C/c1ccccn1)c1cccnc1,-10.3%
20,Cc1ccc(OCC(=O)Nc2ccc(-c3nc4ncccc4o3)cc2)cc1,78.8% (active)
21,O=C(N/N=C/c1ccco1)c1csc2c1CCCC2,-2.18%
22,CC(CN1CCOCC1)c1ccccc1 (configuration not stated),71.2% (active)
23,Cc1ccc2cc(C#N)c(NCCNC(=S)NCCCN3CCOCC3)nc2c1,-9.87%

row,Structure (SMILES),inhibition
1,O=C1CC(=O)Nc2cc(S(=O)(=O)N3CCN(c4cccc(C(F)(F)F)c4)CC3)ccc2N1,9.3%
2,O=c1cc(CO)oc(C(Nc2cccc(C(F)(F)F)c2)c2ccccn2)c1O (configuration not stated),2.47%
3,Cc1nc(SCC(=O)Nc2cc(C)on2)c2c(C)c(C)sc2n1,85.3% (active)
4,O=C(c1ccco1)N1CCN(CCOc2ccccc2)CC1,-0.94%
5,N/C(=N\OC(=O)Cc1ccc([N+](=O)[O-])cc1)c1ccccn1,-17.6%
6,COc1ccccc1CNC(=O)C1CCN(c2nc3ccccc3o2)CC1,-3.16%
7,COc1ccc(C(=O)O/N=C(\N)Cc2ccc(Cl)cc2Cl)cc1OC,-16.2%
8,CNC(=O)NC(=O)CSc1nnc(-c2ccc(F)cc2)n1CC1CCCO1 (configuration not stated),-19.5%
9,O=C1c2ccccc2NC(c2ccccn2)N1NS(=O)(=O)c1ccccc1 (configuration not stated),5.35%
10,O=C(NCc1cccs1)c1cc(-c2ccccn2)nc2ccc(Br)cc12,90.8% (active)
11,O=Cc1ccc(OCc2cn3ccccc3n2)cc1,-3.57%
12,c1ccc(-c2ccccc2OCCN2CCCCC2)cc1,40.5%
13,Cc1ccnc(NS(=O)(=O)c2ccc(NC(=O)c3ccc(S(=O)(=O)N(C)C)cc3)cc2)n1,-9.02%
14,COc1ccc(CC(=O)NCC(=O)N/N=C/c2cc(Br)ccc2OC)cc1,-0.33%
15,CS(=O)(=O)N(Cc1ccccc1)c1ccc(C(=O)NN=C2CCCCCC2)cc1,-15.2%
16,CN(C)N=Nc1ccc2nc[nH]c2c1,-55.4%
17,CC(=O)Nc1ccc(S(=O)(=O)Nc2nccc(/C=C/c3ccccc3F)n2)cc1,-3.98%
18,O=C(c1ccc2c(c1)N(Cc1ccc(F)cc1)C(=O)c1ccccc1S2(=O)=O)N1CCN(c2ccccn2)CC1,-4.43%
19,CC(=O)NNC1=Nc2ccccc2N(C)C(C)C1 (configuration not stated),-5.76%
20,CNc1ccc(NC(C)=O)cc1[N+](=O)[O-],5.82%
21,CCOC(=O)c1cc2c(=O)n3ccccc3nc2n(CC(C)C)c1=NC(=O)c1c(-c2c(F)cccc2Cl)noc1C,-8.06%
22,Cc1ccc(C)c(SCc2nc3sc(C(=O)O)c(C)c3c(=O)[nH]2)c1,0.11%
23,S=C(NCCc1ccccc1)Nc1ccccc1,-1.72%

row,Structure (SMILES),inhibition
1,Cc1cc2nc3c(=O)n(Cc4ccccc4)c(=O)[nH]c3nc2cc1N,-0.29%
2,CCCCCC(=O)Nc1ccc(C(=O)N/N=C/c2ccc([N+](=O)[O-])cc2)cc1,-13.5%
3,Cc1ccc2nc(NCCCNC(=O)c3cnccn3)c(C#N)cc2c1,70.8% (active)
4,Cc1ccccc1NC(=O)CNc1ccccc1N1CCCCC1,-11.4%
5,CN1CCN(Cc2c(O)ccc3c2oc(=O)c2ccccc23)CC1,0.82%
6,Cc1ccc2nc3n(c(=O)c2c1)CCC3,-3.59%
7,Brc1cccc(-c2nnc3n2CCC3)c1,-2.99%
8,Cc1oc2nc(SCC(=O)Nc3ccc(S(N)(=O)=O)cc3)nc(NC(=O)c3ccccc3)c2c1C,-6.33%
9,CCCCN(C)C(=O)c1ccc2c(c1)N(CC)C(=O)c1ccccc1S2(=O)=O,75.6% (active)
10,Cc1nc2ccccc2nc1N/N=C/c1ccc(O)cc1O,-9.43%
11,Cc1cc(NC(=O)CSc2nc(C(C)C)nc3sc4c(c23)CCC(C)C4)no1 (configuration not stated),2.28%
12,CCN(c1ccccc1)S(=O)(=O)c1ccc(NC(=O)C(C)(C)C)cc1,4.53%
13,Cc1nn(C)cc1N1C(=O)c2cccc3c(N)ccc(c23)C1=O,-2.5%
14,CN(C)CCN=c1cc(-c2ccccc2)oc2ccc(Cl)cc12,-12%
15,c1ccc(C2CNCc3c2ccc2ccccc32)cc1 (configuration not stated),-8.65%
16,S=c1[nH]nc(-c2ccco2)n1/N=C/c1ccccc1,-2.42%
17,COc1ccc(Br)cc1CN1CCN(C(=O)c2cccc(OC)c2OC)CC1,81.3% (active)
18,Cc1csc(NC(=O)CN2CCCCCC2)n1,79.5% (active)
19,C/C=C(/C)C(=O)Nc1cccc(C2=NOC3(C2)C[C@@H](C(N)=O)N(C(=O)C2(C)CC2)C3)c1 (some centres not stated),-2.68%
20,CCC(=O)c1ccc(OCC(=O)Nc2ccc3nc(C)sc3c2)cc1,4.78%
21,CNC(=S)NNC(=O)c1ccc(N(C)C)cc1,-0.72%

# Reference: PubChem BioAssay AID781 (Emory University Molecular Libraries Screening Center, 2007)
